High-throughput results: PubChem, National Center for Advancing Translational Sciences (NCATS)
VP16 counter: VP16 counterscreen qHTS for inhibitors of ROR gamma transcriptional activity. AID 2546, 2010. Drosophila S2 Gal4-VP16 UAS-luciferase, luminescence, 20 h. 310,000 tested, 3.5% active. Potency, µM (doses to about 53.6 µM), for inactives: at the highest dose activity, negative = inhibition, most hits filed as inhibitors;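 also: Gal4-VP16 expression switched on by copper sulfate through the metallothionein promoter; nearly all actives have a fitted effect of over 50% in size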
PLK1 PBD inh: qHTS for Inhibitors of PLK1-PDB (polo-like kinase 1 - polo-box domain): Primary Screen; Serine/threonine-protein kinase PLK1 (Homo sapiens), P53350; Plk1 PBD binding of FITC phosphopeptide, fluorescence polarization; Potency, µM, inactives show max response, negative = inhibition, hits mostly inhibitors; 360,000 tested, 2.8% active; AID 720504, 2013; also: series mostly up to about 57 µM; nearly all actives have a fitted effect of over 65% in size
Target sequence (P53350 whole entry, looked up, the tested form may be a part): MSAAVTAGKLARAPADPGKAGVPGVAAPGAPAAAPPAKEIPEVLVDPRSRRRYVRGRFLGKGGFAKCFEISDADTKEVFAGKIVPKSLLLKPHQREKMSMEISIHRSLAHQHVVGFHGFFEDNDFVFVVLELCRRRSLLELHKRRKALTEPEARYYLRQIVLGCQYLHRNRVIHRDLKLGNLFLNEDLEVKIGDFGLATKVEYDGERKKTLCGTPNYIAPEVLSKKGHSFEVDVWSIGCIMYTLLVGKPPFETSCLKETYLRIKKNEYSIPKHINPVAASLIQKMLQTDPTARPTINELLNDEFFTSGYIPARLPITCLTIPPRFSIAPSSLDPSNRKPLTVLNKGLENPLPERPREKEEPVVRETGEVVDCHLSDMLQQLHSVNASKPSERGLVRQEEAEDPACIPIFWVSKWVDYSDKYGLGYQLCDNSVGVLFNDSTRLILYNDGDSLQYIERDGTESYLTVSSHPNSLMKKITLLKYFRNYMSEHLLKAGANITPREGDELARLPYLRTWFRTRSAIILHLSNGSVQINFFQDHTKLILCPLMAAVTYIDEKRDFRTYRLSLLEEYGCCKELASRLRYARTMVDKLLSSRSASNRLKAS
ALDH1A1 block: qHTS Assay for Inhibitors of Aldehyde Dehydrogenase 1 (ALDH1A1) | Aldehyde dehydrogenase 1A1 (Homo sapiens), P00352 | 220,000 tested, 7.3% active | AID 1030, 2008 | Potency, µM (top dose mostly 75.3 µM), inactives show at the highest dose activity, negative = inhibition, actives largely listed as inhibitors | Purified ALDH1A1, NADH fluorescence, propionaldehyde substrate; active = well fitted inhibition curve with a large enough effect, not every such curve was filed as active; inconclusive = small, poorly fitted or top-dose-only effect, or another doubt; inactive = no such curve, though single readings can be large or run the other way;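 also: plate controls were no enzyme wells and a reference inhibitor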
RORgamma inh: qHTS for inhibitors of ROR gamma transcriptional activity | Potency, µM (doses to about 53.6 µM), inactives show top-dose activity change, negative = inhibition, most hits filed as inhibitors | Drosophila S2 Gal4-RORgamma UAS-luciferase reporter, 20 h | 310,000 tested, 5.4% active | Nuclear receptor ROR-gamma (Mus musculus), P51450; also: nearly all actives have a fitted effect of over 60% in size
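Schneider cells (Drosophila), stable Gal4 DBD–ROR gamma + UAS-luc; 1 hr cmpd preincubation; Cu2+ induction 700 uM final; 20 hr ambient; luminescence.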
Sfp inh: qHTS Assay for Inhibitors of Bacillus subtilis Sfp phosphopantetheinyl transferase (PPTase); 4'-phosphopantetheinyl transferase ffp (Bacillus subtilis), Q9F4F7; Biochemical Sfp PPTase activity, qHTS; Potency, µM, without a hit: largest response in the series, negative = inhibition, actives largely listed as inhibitors; 310,000 tested, 3.5% active;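 also: the enzyme is Sfp with the accession as filed and its product quenches rhodamine fluorescence; 0% = enzyme reaction without inhibitor and -100% = no enzyme wells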
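Sfp 15 nM + cpd, 15 min RT; start w/ rhodamine-CoA 5 uM, BHQ-2-YbbR 12.5 uM (final); 50 mM Hepes pH 7.6, 10 mM MgCl2, 0.01% NP-40, 0.01% BSA; read 525/598 nm at 0 and 30 min.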
An asterisk follows results filed as active; [ ] = another dose, or the depositor's remark. Compounds with a hit are over-represented: about 12% of the library has one in this group of screens. Unless noted, calls follow the shape of the dose curve; as a rule, active = well fitted curve in the direction sought with a large enough effect; inconclusive = small, poorly fitted or top-dose-only effect, or another doubt; inactive = no such curve, though single readings can be large; an effect the other way counts as inactive or inconclusive. Unless noted, % is scaled to controls: 0 for no effect and ±100 for the full control effect; potency is read from the fitted curve at half-maximal effect.

`Cc1ccc2nc(-c3ccccc3)c(CN3CCN(c4ccccc4F)CC3)n2c1` gave VP16 counter inconclusive, PLK1 PBD inh -4.1%, ALDH1A1 block inconclusive, RORgamma inh 8.91µM* and Sfp inh -29.6%.
Screening O=c1c2ccccc2[nH]c(=S)n1CCCN1CCN(c2ccccc2)CC1 returned VP16 counter 10µM*, PLK1 PBD inh -17.4%, RORgamma inh 7.94µM* and Sfp inh 7.1%.
`COc1cccc(Nc2ncc3nc(C)c(=O)n(C[C@H]4CCCO4)c3n2)c1` gave VP16 counter 2.6%, ALDH1A1 block 12.5%, RORgamma inh inconclusive and Sfp inh 6.7%.
COc1ccccc1CNS(=O)(=O)N(C)C was read as VP16 counter -12.7%[10 µM], PLK1 PBD inh 21.2µM*, ALDH1A1 block 3.5%, RORgamma inh 4.3% and Sfp inh 8.5%.
Screening Cc1ccc(-n2cnc3cc(NCc4cccs4)ccc32)cc1 returned VP16 counter inconclusive, PLK1 PBD inh -10.1%, ALDH1A1 block inconclusive, RORgamma inh -6.7% and Sfp inh inconclusive.
For COCCNC(=S)N/N=C(\C)c1ccc(Cl)s1 the results were VP16 counter 3.16µM*, PLK1 PBD inh -3.2%, RORgamma inh 0.794µM* and Sfp inh 18.8%.
Screening C/C(=N\NC(N)=S)c1ccc2c(c1)OCCO2 returned VP16 counter inconclusive, PLK1 PBD inh -3.8%, ALDH1A1 block -0.9%, RORgamma inh 5.01µM* and Sfp inh -22.8%.
Screening C(=N\Nc1nc(-c2ccccc2)cs1)/c1ccncc1 returned VP16 counter 27.7%, PLK1 PBD inh -19.9%, ALDH1A1 block inconclusive, RORgamma inh 1.9% and Sfp inh inconclusive.
`COc1ccccc1CC(=N)N1C[C@@H]2C(=O)CCC(c3ccccc3)(c3ccccc3)[C@@H]2C1` gave VP16 counter -3.7%, ALDH1A1 block -15.2%, RORgamma inh 12.1% and Sfp inh -11.2%.
For Cn1c(CCc2ccccc2)n[nH]c1=S the results were VP16 counter -2.9%, PLK1 PBD inh -7.7%, ALDH1A1 block 15.3%, RORgamma inh 12.6µM* and Sfp inh -1.6%.
COc1ccccc1OCc1cc(C(=O)N2CCN(C)C(c3ccccc3)C2)no1 (stereo not drawn) was read as VP16 counter 3.4%, PLK1 PBD inh -10.3%, RORgamma inh 5.5% and Sfp inh 11.7%.
Cc1cc(NC(=O)C(C)C)ncc1NC(=O)c1ccccn1 was read as VP16 counter 2.4%, PLK1 PBD inh 26.7µM*, ALDH1A1 block -6.7%, RORgamma inh -1.7% and Sfp inh 79.4µM*.
C[C@H]1CN([C@@H](C)CO)C(=O)CCCn2nncc2CO[C@H]1CN(C)C(=O)C1CCCCC1 was read as PLK1 PBD inh -6.4%.
For COc1ccc(CNC(=O)C(=O)NCc2ccncc2)cc1 the results were VP16 counter 0.9%, PLK1 PBD inh -3.6%, ALDH1A1 block 5.5%, RORgamma inh 0.9% and Sfp inh 4.3%.
`CCc1ccccc1NC(=S)N(CCN(C)C)C(C)c1ccccn1` (stereo not drawn) gave VP16 counter 1.6%, PLK1 PBD inh -1.7%, ALDH1A1 block -0.9%, RORgamma inh inconclusive and Sfp inh -25.9%.
`COc1ccc(CCCc2n[nH]c(=S)o2)cc1` gave VP16 counter 4.6%[10 µM], PLK1 PBD inh -3.3%, ALDH1A1 block inconclusive, RORgamma inh 12.6µM* and Sfp inh -5.5%.
`NNC(=O)c1cc(-c2ccc(O)cc2)nc2ccc(Br)cc12` gave VP16 counter inconclusive, PLK1 PBD inh 1.2%, ALDH1A1 block 14.1µM*, RORgamma inh 12.6µM* and Sfp inh 9.2%.
Screening COc1ccc2[nH]c(C)c(CCN3C(=O)OC(C)(C)C3(C)O)c2c1 (stereo not drawn) returned VP16 counter -1.6%, PLK1 PBD inh 5.6%, ALDH1A1 block inconclusive, RORgamma inh 3.1% and Sfp inh 12.9%.
NS(=O)(=O)c1cccc(NC(=O)CSc2nc3nc(-c4cccs4)cc(C(F)(F)F)c3c(=O)[nH]2)c1 was read as VP16 counter 4.5%, PLK1 PBD inh 33.6µM*, RORgamma inh 16.5% and Sfp inh -0.5%.
Screening O=C(CSc1nnc(-c2ccccn2)o1)Nc1ccccc1 returned VP16 counter 2.8%, PLK1 PBD inh inconclusive, ALDH1A1 block -2.7%, RORgamma inh 33.3% and Sfp inh 0.8%.
Screening COc1ccc(OC)c(-n2c(-c3cc(-c4ccco4)[nH]n3)n[nH]c2=S)c1 returned VP16 counter -10.3%, PLK1 PBD inh -5.9%, ALDH1A1 block 3.1%, RORgamma inh -4.7% and Sfp inh 16.7%.
COc1ccc(-c2nnc3sc(CN4C(=O)c5ccccc5C4=O)nn23)cc1 was read as VP16 counter 8.8%, PLK1 PBD inh -26.3%, ALDH1A1 block inconclusive, RORgamma inh -22.4% and Sfp inh -10.4%.
Cc1ccc(-c2cc(C(=O)O)c3cc(Br)ccc3n2)s1 was read as VP16 counter -14.3%, PLK1 PBD inh -7.9%, RORgamma inh -5.2% and Sfp inh -7.8%.
Cc1ccnc(NC(=O)c2ccccc2[N+](=O)[O-])c1 was read as VP16 counter 3.0%, PLK1 PBD inh 9.47µM*, ALDH1A1 block inconclusive, RORgamma inh 27.1% and Sfp inh 22.4µM*.
For Cc1ccc(C(=O)Nc2ncc3c(n2)CC(c2ccco2)CC3=O)cc1 (stereo not drawn) the results were VP16 counter 0.6%, PLK1 PBD inh -4.9%, ALDH1A1 block inconclusive, RORgamma inh 2.6% and Sfp inh -14.6%.
For CCN(CC)S(=O)(=O)c1ccc(Cl)c(NC(=O)CSc2cccc[n+]2[O-])c1 the results were VP16 counter -17.9%, PLK1 PBD inh -7.7%, RORgamma inh 13.9% and Sfp inh -4.6%.
